# The supplement of paper PMC11732987, “Enantioselective OTUD7B fragment discovery through chemoproteomics screening and high-throughput optimisation” (Communications Chemistry, 2025)
# Unmarked numbers belong to inactive results.
# Columns and labels:
# Experiment in all cases: log2 ratio of Biotin-Ahx-Ub-VS probe labelling (fragment/DMSO); higher = less target engagement (more negative = stronger competition), active = hit call of the paper (q ≤ 0.05, log2 ratio ≤ -1)
# Conditions in all cases: compound concentration: 200 uM; treatment time: 3 h
# [1] = target: T1, USP19 (UniProt O94966)
# T1 sequence (whole entry): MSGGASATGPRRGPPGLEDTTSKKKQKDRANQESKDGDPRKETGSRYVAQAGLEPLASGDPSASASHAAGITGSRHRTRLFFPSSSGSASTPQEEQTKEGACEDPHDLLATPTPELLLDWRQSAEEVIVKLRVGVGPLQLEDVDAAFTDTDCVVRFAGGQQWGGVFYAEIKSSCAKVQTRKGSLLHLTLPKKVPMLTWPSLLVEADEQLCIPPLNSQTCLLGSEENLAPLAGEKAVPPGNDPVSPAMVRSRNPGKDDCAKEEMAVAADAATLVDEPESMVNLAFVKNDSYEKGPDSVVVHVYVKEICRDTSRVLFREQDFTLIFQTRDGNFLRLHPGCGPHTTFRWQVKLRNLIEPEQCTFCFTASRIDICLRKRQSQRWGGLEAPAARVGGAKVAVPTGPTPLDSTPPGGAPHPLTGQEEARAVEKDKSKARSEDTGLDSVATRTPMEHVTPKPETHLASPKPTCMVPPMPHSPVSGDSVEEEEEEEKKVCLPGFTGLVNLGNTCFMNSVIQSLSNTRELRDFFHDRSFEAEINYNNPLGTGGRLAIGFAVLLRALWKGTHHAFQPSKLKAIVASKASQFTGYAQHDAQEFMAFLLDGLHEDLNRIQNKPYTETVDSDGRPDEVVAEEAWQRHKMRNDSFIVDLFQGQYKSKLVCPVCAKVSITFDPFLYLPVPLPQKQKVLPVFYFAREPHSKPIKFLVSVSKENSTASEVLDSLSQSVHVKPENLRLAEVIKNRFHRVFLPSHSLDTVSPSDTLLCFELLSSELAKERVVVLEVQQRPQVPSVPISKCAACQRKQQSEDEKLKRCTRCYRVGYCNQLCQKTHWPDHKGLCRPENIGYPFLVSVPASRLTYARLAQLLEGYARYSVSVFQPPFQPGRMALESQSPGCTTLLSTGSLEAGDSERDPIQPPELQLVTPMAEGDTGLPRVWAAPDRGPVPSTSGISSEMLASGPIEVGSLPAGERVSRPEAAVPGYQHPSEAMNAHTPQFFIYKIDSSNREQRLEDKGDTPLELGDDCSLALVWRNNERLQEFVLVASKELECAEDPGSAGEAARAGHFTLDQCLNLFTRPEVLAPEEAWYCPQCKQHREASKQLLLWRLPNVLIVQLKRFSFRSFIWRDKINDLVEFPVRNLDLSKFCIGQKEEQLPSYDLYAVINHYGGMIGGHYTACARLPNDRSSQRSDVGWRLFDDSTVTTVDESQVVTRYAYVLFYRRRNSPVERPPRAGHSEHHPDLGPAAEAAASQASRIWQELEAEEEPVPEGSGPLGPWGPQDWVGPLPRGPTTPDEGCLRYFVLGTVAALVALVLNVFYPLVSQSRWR
# Outline: (§1)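 HEK293T lysate in Tris/CHAPS/IGEPAL buffer with protease inhibitors (495 µg per sample) was given fragment at 200 µM or vehicle for 3 h, in triplicate. It then received Biotin-Ahx-Ub-VS at 0.5 µM final for 1 h. Labelled DUBs were NeutrAvidin-enriched, digested with LysC and trypsin, and run by diaPASEF LC-MS/MS. Values are average log2 fragment/vehicle ratios by unpaired t-test on global-median-normalised Spectronaut quantities of proteins with ≥2 unique peptides.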
# [2] = target: USP24 (UniProt Q9UPU5)
# Sequence of USP24 (Q9UPU5 whole entry): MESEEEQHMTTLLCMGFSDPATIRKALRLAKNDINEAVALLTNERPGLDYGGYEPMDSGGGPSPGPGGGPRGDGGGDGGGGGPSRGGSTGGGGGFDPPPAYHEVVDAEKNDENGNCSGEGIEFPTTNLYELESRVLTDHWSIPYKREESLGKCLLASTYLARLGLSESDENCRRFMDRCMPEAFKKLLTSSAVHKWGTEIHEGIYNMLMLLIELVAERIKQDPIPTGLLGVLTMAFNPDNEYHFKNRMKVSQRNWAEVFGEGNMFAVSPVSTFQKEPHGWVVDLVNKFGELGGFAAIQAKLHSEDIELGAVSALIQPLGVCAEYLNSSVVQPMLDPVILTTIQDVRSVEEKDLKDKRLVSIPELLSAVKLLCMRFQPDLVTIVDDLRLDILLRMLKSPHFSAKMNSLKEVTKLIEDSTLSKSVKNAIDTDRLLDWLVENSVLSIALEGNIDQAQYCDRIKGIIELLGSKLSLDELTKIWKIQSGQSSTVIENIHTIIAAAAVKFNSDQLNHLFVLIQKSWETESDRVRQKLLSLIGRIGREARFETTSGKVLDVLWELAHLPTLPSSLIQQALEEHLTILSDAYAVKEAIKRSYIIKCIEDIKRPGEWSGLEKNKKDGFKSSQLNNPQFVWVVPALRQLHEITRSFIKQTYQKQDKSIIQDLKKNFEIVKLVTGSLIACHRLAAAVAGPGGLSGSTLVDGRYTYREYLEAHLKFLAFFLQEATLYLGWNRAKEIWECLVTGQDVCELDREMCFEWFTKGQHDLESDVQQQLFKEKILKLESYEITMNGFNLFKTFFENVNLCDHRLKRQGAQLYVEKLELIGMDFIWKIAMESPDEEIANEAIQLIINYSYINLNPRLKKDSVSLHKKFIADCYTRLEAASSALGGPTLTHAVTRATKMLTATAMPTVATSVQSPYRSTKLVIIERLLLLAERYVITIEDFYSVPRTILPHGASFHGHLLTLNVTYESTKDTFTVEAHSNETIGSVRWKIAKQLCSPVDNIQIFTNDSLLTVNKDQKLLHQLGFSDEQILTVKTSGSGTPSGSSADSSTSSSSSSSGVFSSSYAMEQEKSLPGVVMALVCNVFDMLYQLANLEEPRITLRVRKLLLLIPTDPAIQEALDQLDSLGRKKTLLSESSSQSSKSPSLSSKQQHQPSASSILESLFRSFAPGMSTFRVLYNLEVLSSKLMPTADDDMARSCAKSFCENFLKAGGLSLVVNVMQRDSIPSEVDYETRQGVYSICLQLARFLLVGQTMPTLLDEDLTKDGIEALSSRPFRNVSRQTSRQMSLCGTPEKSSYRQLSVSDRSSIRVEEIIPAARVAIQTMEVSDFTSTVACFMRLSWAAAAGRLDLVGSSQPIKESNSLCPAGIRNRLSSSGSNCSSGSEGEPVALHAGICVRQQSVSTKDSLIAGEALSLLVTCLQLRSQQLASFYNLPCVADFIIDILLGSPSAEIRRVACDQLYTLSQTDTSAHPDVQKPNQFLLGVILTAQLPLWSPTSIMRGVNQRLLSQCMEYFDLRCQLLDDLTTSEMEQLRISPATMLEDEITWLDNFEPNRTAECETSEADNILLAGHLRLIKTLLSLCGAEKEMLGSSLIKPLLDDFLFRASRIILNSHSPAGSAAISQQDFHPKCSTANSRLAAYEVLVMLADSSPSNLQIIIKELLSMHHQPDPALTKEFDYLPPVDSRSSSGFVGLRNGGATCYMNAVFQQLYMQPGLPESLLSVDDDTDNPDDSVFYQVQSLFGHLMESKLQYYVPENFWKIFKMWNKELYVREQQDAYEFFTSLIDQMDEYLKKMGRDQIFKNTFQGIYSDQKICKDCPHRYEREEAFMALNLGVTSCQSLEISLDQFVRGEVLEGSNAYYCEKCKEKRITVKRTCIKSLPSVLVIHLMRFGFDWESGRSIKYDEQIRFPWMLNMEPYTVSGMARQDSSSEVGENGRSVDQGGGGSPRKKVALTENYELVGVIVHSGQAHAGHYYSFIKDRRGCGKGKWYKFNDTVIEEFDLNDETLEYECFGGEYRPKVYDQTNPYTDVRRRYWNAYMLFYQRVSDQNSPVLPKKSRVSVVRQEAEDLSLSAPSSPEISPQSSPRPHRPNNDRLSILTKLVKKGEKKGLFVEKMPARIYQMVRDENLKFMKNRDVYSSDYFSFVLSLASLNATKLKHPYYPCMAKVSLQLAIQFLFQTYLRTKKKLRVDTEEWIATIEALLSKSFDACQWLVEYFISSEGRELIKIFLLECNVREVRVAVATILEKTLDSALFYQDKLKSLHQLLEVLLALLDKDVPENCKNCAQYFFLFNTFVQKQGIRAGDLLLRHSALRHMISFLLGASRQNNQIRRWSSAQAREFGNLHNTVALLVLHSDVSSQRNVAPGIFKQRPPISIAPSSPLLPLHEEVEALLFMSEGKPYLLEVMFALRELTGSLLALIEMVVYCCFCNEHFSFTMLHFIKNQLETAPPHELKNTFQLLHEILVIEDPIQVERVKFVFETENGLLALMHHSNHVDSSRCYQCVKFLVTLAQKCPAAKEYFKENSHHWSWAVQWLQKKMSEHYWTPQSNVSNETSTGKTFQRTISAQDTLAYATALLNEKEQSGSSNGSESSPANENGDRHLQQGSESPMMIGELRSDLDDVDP
# Outline: as §1
# [3] = target: T2, USP25 (UniProt Q9UHP3)
# T2 sequence (whole entry): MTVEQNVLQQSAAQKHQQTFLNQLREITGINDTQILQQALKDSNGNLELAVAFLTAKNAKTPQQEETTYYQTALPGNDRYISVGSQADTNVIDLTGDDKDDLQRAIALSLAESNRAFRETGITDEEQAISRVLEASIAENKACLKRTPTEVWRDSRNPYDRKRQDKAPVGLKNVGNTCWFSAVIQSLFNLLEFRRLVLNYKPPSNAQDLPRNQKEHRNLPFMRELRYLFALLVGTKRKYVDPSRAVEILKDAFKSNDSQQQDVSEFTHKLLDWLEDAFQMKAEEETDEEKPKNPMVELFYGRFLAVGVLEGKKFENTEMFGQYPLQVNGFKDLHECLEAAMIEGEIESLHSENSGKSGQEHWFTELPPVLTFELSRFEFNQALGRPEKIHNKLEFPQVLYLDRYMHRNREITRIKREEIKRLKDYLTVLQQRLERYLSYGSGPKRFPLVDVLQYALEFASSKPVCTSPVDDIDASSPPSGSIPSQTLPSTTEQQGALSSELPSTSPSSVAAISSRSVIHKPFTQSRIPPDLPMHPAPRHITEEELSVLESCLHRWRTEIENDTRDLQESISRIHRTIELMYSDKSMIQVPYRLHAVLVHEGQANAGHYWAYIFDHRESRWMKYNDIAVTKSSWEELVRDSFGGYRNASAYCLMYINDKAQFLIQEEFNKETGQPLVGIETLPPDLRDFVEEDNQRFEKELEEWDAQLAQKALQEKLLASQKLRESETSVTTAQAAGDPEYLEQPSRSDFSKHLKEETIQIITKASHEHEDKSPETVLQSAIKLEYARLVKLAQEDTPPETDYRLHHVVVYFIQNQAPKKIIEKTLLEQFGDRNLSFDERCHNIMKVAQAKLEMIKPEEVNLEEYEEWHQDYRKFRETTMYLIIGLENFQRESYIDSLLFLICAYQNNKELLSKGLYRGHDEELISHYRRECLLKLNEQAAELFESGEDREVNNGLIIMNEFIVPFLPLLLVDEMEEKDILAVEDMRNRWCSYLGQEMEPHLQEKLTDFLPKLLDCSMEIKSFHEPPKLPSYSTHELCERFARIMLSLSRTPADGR
# Outline: as §1
# [4] = target: T3, USP28 (UniProt Q96RU2)
# T3 sequence (whole entry): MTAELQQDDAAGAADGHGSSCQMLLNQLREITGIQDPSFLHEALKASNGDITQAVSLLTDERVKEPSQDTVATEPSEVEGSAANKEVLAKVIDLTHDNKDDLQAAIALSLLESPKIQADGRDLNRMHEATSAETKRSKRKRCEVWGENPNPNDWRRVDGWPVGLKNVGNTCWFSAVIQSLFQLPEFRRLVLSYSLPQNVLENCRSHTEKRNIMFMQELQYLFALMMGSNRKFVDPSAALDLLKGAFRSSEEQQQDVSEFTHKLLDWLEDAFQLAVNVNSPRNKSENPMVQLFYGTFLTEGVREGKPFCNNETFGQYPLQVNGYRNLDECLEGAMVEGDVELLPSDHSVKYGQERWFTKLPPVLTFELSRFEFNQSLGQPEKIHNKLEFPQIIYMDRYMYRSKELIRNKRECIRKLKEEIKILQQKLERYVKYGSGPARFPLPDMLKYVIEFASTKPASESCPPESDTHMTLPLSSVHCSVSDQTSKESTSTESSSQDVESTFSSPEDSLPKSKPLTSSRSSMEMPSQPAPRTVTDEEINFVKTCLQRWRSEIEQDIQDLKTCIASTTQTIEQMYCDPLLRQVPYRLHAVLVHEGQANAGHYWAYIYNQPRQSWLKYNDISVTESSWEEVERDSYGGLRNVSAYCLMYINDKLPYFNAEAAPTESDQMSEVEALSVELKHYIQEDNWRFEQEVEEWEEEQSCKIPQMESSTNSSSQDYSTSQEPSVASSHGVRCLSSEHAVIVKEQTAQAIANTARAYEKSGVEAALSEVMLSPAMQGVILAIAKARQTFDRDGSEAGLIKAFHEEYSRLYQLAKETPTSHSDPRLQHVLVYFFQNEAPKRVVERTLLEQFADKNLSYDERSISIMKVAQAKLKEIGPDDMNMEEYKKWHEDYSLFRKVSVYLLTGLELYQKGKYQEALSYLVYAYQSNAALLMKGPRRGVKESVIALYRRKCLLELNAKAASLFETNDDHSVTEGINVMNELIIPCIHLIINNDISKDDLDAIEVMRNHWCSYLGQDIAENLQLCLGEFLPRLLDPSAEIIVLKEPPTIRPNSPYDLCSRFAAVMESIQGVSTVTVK
# Outline: as §1
smiles,measurement,setting,value
O=C(CCl)Nc1cc2c(cc1Cl)OCCCO2,log2 ratio of Biotin-Ahx-Ub-VS probe labelling,[1],0.113
same,log2 ratio of Biotin-Ahx-Ub-VS probe labelling,[2],0.00346
same,log2 ratio of Biotin-Ahx-Ub-VS probe labelling,[3],-2.47 (active)
same,log2 ratio of Biotin-Ahx-Ub-VS probe labelling,[4],-1.92 (active)
